# Shown are actives, neighbours in structure and some others; about 3.2% of the full set was active somewhere.
# 12-hLO inh: qHTS Assay for Inhibitors of 12-hLO (12-human lipoxygenase); Polyunsaturated fatty acid lipoxygenase ALOX12 (Homo sapiens), P18054; purified 12-hLO, xylenol orange hydroperoxide absorbance; Potency, µM (titrated, usually from 57.1 µM), for the others: at the highest dose activity change, negative = inhibition, usual class: inhibitors; 0.12% of 150,000 active; AID 1452, 2008; also: potency is read from the fitted curve at half-maximal effect; nearly all actives have a fitted effect of over 55% in size
#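 150 nM 12hLO, 25 mM Hepes pH 7.0 + 0.01% Triton X-100; cpd preinc 15 min RT; 40 uM arachidonic acid, 30 min RT; Fe-XO 30 min; A573/A405 ratio as read-out.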
# 15-hLO-2 inh: qHTS Assay for Inhibitors of 15-hLO-2 (15-human lipoxygenase 2); Polyunsaturated fatty acid lipoxygenase ALOX15B (Homo sapiens), O15296; purified 15hLO-2, xylenol orange hydroperoxide absorbance; Potency, µM (top dose mostly 57.1 µM), for inactives: top-dose activity change, negative = inhibition, hits mostly inhibitors; 0.56% of 110,000 active; also: potency is read from the fitted curve at half-maximal effect; nearly all actives have a fitted effect of over 60% in size
# Target sequence (O15296 whole entry, looked up): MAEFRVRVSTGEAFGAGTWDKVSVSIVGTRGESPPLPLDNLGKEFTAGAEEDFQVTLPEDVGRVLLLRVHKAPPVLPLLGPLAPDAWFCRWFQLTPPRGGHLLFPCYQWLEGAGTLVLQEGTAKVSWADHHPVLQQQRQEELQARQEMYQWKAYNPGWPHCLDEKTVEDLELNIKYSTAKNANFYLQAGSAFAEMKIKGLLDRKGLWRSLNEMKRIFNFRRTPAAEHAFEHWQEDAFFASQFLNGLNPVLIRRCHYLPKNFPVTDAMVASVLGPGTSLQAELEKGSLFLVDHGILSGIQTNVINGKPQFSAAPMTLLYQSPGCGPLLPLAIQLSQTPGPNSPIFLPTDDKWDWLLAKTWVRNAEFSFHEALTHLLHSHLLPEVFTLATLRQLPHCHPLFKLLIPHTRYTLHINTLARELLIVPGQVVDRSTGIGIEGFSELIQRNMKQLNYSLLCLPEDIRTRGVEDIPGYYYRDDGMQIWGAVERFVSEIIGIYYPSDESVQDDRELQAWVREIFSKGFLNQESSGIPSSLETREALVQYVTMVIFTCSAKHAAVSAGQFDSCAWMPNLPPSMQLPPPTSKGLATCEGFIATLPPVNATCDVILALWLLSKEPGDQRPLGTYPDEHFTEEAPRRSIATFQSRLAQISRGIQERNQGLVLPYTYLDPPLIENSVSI
#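 Read-out: hydroperoxide product oxidises ferrous iron, measured as xylenol orange complex via the 573-to-405 nm absorbance ratio after 30 min. Reaction: 50 nM enzyme, 15 min compound preincubation, 45 uM arachidonic acid, 90 min RT, Hepes pH 7.5 with Triton X-100.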
# PNC assembly inh: High Content Assay for Compounds that inhibit the Assembly of the Perinucleolar Compartment; PC3M PTB-GFP, PNC prevalence imaging, 16 h; stronger effect = lower value; activity change (PNC), negative = inhibition, % at 10 µM; 3.1% of 140,000 active; AID 2417, 2010;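 active = readout at or below -70, meaning at least 70% loss of cells showing the perinucleolar compartment, a nuclear body marking cancer cells; inconclusive = readout between -30 and a set limit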;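 also: plate controls were DMSO wells for no effect and camptothecin positive control wells for full effect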
#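 PC3M cells stably expressing PTB-GFP, 750–1000 cells/well, treated 16 h at 37 °C with compound (23 nl of library stock), in duplicate. After paraformaldehyde fixation and Hoechst stain, imaged at 20x; PNC prevalence scored by image analysis.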
# * marks the source's active call; other numbers are inactive results; ? = inconclusive; · = no result shown; [ ] = another dose, or the depositor's remark. Unless noted, calls follow the shape of the dose curve; as a rule, active = well fitted curve in the direction sought with a large enough effect; inconclusive = small, poorly fitted or top-dose-only effect, or another doubt; inactive = no such curve, though single readings can be large; an effect the other way counts as inactive or inconclusive. Unless noted, % is scaled to controls: 0 for no effect and ±100 for the full control effect.
SMILES,12-hLO inh,15-hLO-2 inh,PNC assembly inh
O=[N+]([O-])c1cc(S(=O)(=O)Nc2ccccc2)ccc1-n1nnc2ccccc21,-29%,-17%,-114*
O=C(NNC(=S)Nc1ccc(OC(F)F)cc1)c1cc2c(s1)CCCC2,-4%,·,0
COc1ccc(CCN2C(=S)NC3CC2(C)Oc2ccc([N+](=O)[O-])cc23)cc1OC (stereo unspecified),-18%,?,15
CCC1CCCCN1C(=O)CSc1nnc(-c2ccc(OC)cc2)o1 (stereo unspecified),-3%,·,-2
O=C(c1cccs1)N1CCc2ccccc21,-6%,-3%,?
Cc1ccc(C)n1NC(=O)c1cccs1,-3%,-12%,-117*
COc1ccc(CNc2ccnc(-c3cccc(NS(C)(=O)=O)c3)n2)c(OC)c1,·,-2%,·
C[N+]1(CCC[N+]2(C)C[C@H]3[C@H](C2)[C@H]2C=C[C@@H]3CC2)CCOCC1 (stereo partly specified),0%[11.4 µM],6%[11.4 µM],·
CCOC(=O)N1CCC(NC(=O)Cn2nc(Cc3ccncc3)c3ccccc3c2=O)CC1,11%,3%,-106*
CC1=CC(=O)NS(=O)(=O)O1,-3%,-8%,·
CCOc1cc(OCC)nc(S(C)(=O)=O)n1,-3%,·,17
Nc1nc(-c2ccccc2)cc(-c2ccccc2O)n1,-9%,-2%,-26
NC(=O)CN1CCOCCOCCOCCOCCOCC1,-5%,-1%,20
CC12CN(S(=O)(=O)c3ccccc3)CC(C)(CN(S(=O)(=O)c3ccccc3)C1)C2,0%,7%,-113*
O=C(COc1ccc(S(=O)(=O)NC2CCCCC2)cc1Cl)N1CCN(c2ccccc2)CC1,-7%,4%,-23
CNC(=O)NC(=O)COC(=O)c1ccc(-n2c(C)ccc2C)cc1,-2%,·,-115*
COc1cc2cc(CN(Cc3cccs3)C(=S)Nc3ccc(C)cc3)c(=O)[nH]c2cc1OC,5%,·,-24
Cc1cc(NS(=O)(=O)c2ccc(NC(=O)CN3C(=O)c4ccccc4C3=O)cc2)nc(C)n1,1%,4%,1
CC(=O)OC1CCC2(C)C3CC(=O)C4(C)C(CC5OC6(CCC(C)CO6)C(C)C54)C3CC[C@H]2C1 (stereo partly specified),0%,-5%,·
COc1ccc(C2CC(=O)C3=C(C2)Nc2ncnn2C3c2ccccc2)cc1 (stereo unspecified),-5%,7%,-107*
CC(=O)CSc1nnc(NC(=O)CCc2ccccc2)s1,-1%,2%,14
CC(=O)C1=C(C)NC(SCSc2ccccc2)=C(C#N)C1c1cccnc1 (stereo unspecified),-3%,-12%,-86*
Cc1nc(-c2ccc(NS(C)(=O)=O)cc2)cs1,-1%,7%,-80*
Cc1cc2nc([C@H](C)C(=O)c3ccc(Cl)cc3)c(=O)[nH]c2cc1C,1%[11.4 µM],-5%[11.4 µM],·
CS(=O)(=O)N(Cc1ccco1)CC(O)Cn1cc(C=O)c2ccccc21 (stereo unspecified),13%,-5%,-88*
SMILES,12-hLO inh,15-hLO-2 inh,PNC assembly inh
Cn1c(SCC(=O)c2ccccc2)nnc1-c1ccco1,2%,·,-12
CC(=O)OCC(=O)[C@@]12OC3(CCCC3)OC1CC1C3CCC4=CC(=O)C=C[C@@]4(C)[C@]3(F)C(O)C[C@]12C (stereo partly specified),-2%,-11%,·
Cc1ccc(NC(=O)CN(C)C(=O)c2ccc(C(F)(F)F)cc2)cc1,-6%,·,?
O[C@H](CCCN1CCN(c2ncc(F)cn2)CC1)c1ccc(F)cc1,-1%,31%,·
CCOC(=O)c1cc(-c2ccc(OC(F)F)cc2)nc2nc(SC)[nH]c(=O)c12,0%,·,10
CC(C)CCn1c(O)c(N=Nc2ccccn2)c2ccccc21,-6%,·,?
O=C(CSc1nnc(-c2ccncc2)o1)Nc1ccccc1Cl,-3%,7%,-90*
CCNc1ncc2nc(-c3ccc(F)cc3)c(=O)n(-c3ccc(OC)cc3)c2n1,·,-10%,·
CCCn1c(-c2ccc(F)cc2)nc2c(NCC3CCN(C)CC3)nc(C)nc21,9%,2%,·
O=C(NCc1cccnc1)C(=O)NCC1OCCN1S(=O)(=O)c1ccc(F)cc1 (stereo unspecified),2%,·,44
COC(=O)N1C(C)=Cc2ccccc2C1CC(C)=O (stereo unspecified),0%[11.4 µM],·,·
CC(=O)Nc1c(O)[nH]c2ccccc12,3%,-4%,-98*
C[C@@H](C(=O)Nc1ccc2ccccc2c1)[C@H]1C[C@]1(C)[C@H](NS(=O)(=O)c1ccc2ccccc2c1)c1ccccc1,1%,-12%,·
O=C(CC(c1ccccc1)c1ccccc1O)N1CCCC1 (stereo unspecified),-2%,-4%,-88*
COc1ccc(CNc2ncnc(N)n2)cc1,1%,3%,-101*
CCOC(=O)/C(=C\c1cccc(O)c1)c1nc2sc(C)c(C)c2c(=O)[nH]1,-13%,·,?
CCOC(=O)N1CCN(S(=O)(=O)c2cc(Br)cc3c2N(C(=O)CC)CC3)CC1,3%,2%,?
N#CC12CCCCC1CC1CCCCC1(C#N)N2Cc1cccnc1 (stereo unspecified),-4%,0%,-87*
CCC1=C(OC(=O)N(CC)CC)N2C(=O)OC(=NCCc3c[nH]c4ccccc34)[C@]2(C)[C@H]2C1=CC[C@H]1C(=O)N(C)C(=O)[C@H]12,-4%,9%,·
NC(=O)NC(c1ccccc1)c1cccc2ccccc12 (stereo unspecified),-10%,11%,38
CCOC(=O)Cn1c(=O)oc2cc(S(=O)(=O)Nc3cc(Cl)ccc3OC)ccc21,-14%,2%,-97*
OCl,1%,-8%,·
c1ccc2sc(Cc3nnc4n3CCCCC4)nc2c1,3%,-4%,-82*
CC1Cc2ccccc2N1CC(=O)NCc1ccc2c(c1)OCO2 (stereo unspecified),-5%,·,42
NC(=S)NNc1cc(Cl)cc(Cl)c1,?,2.5µM*,-9
SMILES,12-hLO inh,15-hLO-2 inh,PNC assembly inh
CCCCN(CCCNC(=O)c1c(C)cc(=O)oc1C)c1ccccc1,-3%,-5%,-98*
CCOC(=S)N/C(=N\S(=O)(=O)c1ccccc1)c1ccccc1,-4%,·,-100*
O=C(CSc1nc2c(sc3ccccc32)c(=O)n1Cc1ccco1)NCC1CCCO1 (stereo unspecified),2%,-20%,-89*
CCCCN(CC)CCNC(=O)CN1C(=O)COc2ccc(S(=O)(=O)N3CCCC3)cc21,8%,·,53
Cc1ccc(-c2nnc(N3CCOCC3)c3ccccc23)cc1S(=O)(=O)NCC1CCCO1 (stereo unspecified),-2%,3%,-2
O=C1NC(c2ccccc2)=NC1(NS(=O)(=O)c1ccccc1)C(F)(F)F (stereo unspecified),-2%,-8%,33
COc1ccc(NC(=S)Nc2ccc(Oc3ccccc3)cc2)cc1,-17%,?,46
CC(c1ccccc1)N1CCn2c(nc3cc(NC(=O)NC4CCCCC4)ccc32)C1 (stereo unspecified),-2%,35%,9
CCOC(=O)Cc1csc(NC(=O)c2sc3nc4ccc(CC)cc4cc3c2N)n1,10µM*,-28%,?
Cn1cc2c(=O)n(/N=C/c3ccccc3)cnc2n1,2%,·,-82*
COc1ccccc1NC(=O)c1oc2ccc(C)cc2c1C,-6%,5%,-80*
O=S(=O)(c1cccc(-c2nnc(-c3ccc(Br)cc3)o2)c1)N1CCCCCC1,-1%,-3%,-13
